{
  "source": "the supplement of paper PMC11732987",
  "about": "“Enantioselective OTUD7B fragment discovery through chemoproteomics screening and high-throughput optimisation” (Communications Chemistry, 2025)",
  "experiment_in_all_cases": "log2 ratio of Biotin-Ahx-Ub-VS probe labelling (fragment/DMSO); higher = less target engagement (more negative = stronger competition), active = hit call of the paper (q ≤ 0.05, log2 ratio ≤ -1)",
  "conditions_in_all_cases": "compound concentration: 200 uM; treatment time: 3 h",
  "key": {"OTUD6B": {"biological_target": "T1, OTUD6B (UniProt Q8N6M0)", "T1 sequence (whole entry)": "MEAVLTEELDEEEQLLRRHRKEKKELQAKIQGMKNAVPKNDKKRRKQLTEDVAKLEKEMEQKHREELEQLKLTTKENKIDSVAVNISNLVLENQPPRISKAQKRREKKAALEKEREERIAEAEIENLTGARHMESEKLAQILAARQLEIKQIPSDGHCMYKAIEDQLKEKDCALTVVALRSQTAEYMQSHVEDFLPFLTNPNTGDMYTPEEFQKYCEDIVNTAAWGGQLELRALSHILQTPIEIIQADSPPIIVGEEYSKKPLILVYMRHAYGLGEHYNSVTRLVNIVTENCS", "in_short": "(§1)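 Average log2 ratios of fragment over vehicle were obtained by unpaired t-test from global-median-normalised Spectronaut label-free quantities. Proteins with ≥2 unique peptides were included. HEK293T lysate (495 µg per sample) was treated in triplicate with fragment at 200 µM or vehicle for 3 h, then with Biotin-Ahx-Ub-VS at 0.5 µM final for 1 h, and labelled DUBs were NeutrAvidin-enriched and run by diaPASEF LC-MS/MS.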"}, "OTUD7B": {"biological_target": "T2, OTUD7B (UniProt Q6GQQ9)", "T2 sequence (whole entry)": "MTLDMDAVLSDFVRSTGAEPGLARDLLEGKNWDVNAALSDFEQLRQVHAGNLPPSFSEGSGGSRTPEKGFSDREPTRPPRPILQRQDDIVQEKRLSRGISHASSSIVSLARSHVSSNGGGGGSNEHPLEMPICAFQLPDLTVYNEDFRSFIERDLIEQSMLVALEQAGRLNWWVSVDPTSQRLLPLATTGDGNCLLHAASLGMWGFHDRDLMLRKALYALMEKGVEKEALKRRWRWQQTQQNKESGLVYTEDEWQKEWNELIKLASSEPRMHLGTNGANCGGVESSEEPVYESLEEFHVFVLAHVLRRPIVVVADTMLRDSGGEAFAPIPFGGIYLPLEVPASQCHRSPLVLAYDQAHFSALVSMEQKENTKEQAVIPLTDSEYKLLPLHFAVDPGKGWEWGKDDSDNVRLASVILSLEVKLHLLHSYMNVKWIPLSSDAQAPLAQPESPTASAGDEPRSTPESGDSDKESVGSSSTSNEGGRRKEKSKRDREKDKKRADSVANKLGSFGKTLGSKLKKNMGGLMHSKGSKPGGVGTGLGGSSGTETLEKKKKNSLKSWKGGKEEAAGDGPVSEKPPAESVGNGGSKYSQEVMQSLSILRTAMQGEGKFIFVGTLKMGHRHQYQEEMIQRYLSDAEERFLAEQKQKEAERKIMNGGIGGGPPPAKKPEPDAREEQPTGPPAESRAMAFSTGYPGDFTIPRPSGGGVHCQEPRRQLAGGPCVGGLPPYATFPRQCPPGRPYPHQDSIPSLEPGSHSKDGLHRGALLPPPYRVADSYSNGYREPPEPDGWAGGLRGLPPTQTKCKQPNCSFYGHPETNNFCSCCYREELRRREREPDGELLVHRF", "in_short": "as §1"}, "PRPF8": {"biological_target": "PRPF8 (UniProt Q6P2Q9)", "in_short": "as §1"}, "PSMD7": {"biological_target": "T3, PSMD7 (UniProt P51665)", "T3 sequence (whole entry)": "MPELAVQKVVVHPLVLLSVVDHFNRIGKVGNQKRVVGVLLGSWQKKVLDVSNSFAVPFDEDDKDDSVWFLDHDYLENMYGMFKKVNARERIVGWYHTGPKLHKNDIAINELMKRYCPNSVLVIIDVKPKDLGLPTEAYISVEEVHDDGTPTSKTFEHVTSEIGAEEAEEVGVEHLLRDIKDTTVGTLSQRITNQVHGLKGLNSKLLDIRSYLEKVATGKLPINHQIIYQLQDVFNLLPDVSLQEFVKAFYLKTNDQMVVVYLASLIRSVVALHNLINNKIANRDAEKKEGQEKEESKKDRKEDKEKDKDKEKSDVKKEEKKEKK", "in_short": "as §1"}, "UCHL1": {"biological_target": "UCHL1 (UniProt P09936)", "sequence (P09936 whole entry, looked up)": "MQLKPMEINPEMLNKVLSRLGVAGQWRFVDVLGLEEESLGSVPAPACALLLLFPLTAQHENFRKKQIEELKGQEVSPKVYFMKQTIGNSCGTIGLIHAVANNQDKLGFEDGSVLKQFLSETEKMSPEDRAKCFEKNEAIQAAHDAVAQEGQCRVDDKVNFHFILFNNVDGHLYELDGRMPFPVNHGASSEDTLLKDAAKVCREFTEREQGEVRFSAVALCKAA", "in_short": "as §1"}, "UCHL3": {"biological_target": "T4, UCHL3 (UniProt P15374)", "T4 sequence (whole entry)": "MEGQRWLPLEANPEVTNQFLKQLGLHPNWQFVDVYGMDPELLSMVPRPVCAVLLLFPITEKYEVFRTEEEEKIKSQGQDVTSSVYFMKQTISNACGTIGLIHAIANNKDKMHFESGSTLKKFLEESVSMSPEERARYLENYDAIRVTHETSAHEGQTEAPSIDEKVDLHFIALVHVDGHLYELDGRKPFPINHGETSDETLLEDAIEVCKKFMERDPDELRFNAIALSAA", "in_short": "as §1"}, "UCHL5": {"biological_target": "T5, UCHL5 (UniProt Q9Y5K5)", "T5 sequence (whole entry)": "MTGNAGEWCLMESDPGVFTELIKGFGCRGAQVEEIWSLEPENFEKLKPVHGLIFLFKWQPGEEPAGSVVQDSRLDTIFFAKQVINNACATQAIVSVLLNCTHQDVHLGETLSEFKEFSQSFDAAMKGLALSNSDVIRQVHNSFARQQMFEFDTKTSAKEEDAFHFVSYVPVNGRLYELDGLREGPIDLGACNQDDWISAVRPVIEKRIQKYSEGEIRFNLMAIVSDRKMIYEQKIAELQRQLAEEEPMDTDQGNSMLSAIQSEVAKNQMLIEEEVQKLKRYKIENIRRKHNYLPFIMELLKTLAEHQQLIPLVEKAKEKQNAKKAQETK", "in_short": "as §1"}, "USP10": {"biological_target": "USP10 (UniProt Q14694)", "sequence (Q14694 whole entry)": "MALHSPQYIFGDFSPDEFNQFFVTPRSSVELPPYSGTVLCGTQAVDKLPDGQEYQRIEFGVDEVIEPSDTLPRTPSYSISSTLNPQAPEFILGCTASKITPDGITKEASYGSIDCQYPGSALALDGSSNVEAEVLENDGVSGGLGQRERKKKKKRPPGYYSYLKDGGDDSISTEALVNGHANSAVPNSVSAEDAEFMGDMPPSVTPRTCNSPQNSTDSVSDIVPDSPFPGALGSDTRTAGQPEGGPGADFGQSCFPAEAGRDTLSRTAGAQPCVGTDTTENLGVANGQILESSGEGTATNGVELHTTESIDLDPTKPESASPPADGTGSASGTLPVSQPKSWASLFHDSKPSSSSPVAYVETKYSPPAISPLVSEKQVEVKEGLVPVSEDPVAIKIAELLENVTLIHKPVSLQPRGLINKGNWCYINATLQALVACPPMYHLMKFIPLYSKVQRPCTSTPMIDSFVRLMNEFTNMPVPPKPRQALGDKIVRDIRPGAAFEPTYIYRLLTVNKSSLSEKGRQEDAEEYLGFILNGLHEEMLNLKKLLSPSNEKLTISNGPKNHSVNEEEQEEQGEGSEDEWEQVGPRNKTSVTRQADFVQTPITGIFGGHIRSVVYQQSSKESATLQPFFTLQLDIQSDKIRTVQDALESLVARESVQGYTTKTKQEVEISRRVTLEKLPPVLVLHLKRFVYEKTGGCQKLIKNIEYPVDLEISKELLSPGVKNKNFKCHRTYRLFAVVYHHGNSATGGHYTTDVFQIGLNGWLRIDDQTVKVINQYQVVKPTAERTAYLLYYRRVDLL", "in_short": "as §1"}, "USP15": {"biological_target": "T6, USP15 (UniProt Q9Y4E8)", "T6 sequence (whole entry)": "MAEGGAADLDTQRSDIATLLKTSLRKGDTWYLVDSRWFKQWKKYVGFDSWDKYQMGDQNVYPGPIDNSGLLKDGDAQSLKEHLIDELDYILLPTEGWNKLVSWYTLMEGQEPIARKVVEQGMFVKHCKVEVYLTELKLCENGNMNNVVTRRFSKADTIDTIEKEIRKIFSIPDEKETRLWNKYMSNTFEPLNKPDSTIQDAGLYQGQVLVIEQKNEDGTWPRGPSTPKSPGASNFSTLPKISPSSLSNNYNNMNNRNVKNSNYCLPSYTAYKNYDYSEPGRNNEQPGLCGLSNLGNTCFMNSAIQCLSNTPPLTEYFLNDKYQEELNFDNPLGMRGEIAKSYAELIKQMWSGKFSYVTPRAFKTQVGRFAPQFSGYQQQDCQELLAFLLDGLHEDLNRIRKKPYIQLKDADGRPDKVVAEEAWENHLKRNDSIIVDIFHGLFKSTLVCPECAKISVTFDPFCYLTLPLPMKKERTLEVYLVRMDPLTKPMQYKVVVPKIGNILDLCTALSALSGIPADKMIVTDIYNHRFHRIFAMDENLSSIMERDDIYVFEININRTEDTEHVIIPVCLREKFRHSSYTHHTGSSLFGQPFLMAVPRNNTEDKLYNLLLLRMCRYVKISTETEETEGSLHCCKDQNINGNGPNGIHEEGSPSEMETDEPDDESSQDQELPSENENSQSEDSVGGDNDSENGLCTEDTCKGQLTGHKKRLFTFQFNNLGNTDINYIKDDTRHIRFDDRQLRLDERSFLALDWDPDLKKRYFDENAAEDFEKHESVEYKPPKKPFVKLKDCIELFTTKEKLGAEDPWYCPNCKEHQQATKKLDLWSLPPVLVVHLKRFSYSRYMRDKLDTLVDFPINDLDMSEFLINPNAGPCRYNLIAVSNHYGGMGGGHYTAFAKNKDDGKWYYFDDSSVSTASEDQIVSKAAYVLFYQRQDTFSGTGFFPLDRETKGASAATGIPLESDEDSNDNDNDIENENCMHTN", "in_short": "as §1"}, "USP16": {"biological_target": "USP16 (UniProt Q9Y5T5)", "sequence (Q9Y5T5 whole entry, looked up)": "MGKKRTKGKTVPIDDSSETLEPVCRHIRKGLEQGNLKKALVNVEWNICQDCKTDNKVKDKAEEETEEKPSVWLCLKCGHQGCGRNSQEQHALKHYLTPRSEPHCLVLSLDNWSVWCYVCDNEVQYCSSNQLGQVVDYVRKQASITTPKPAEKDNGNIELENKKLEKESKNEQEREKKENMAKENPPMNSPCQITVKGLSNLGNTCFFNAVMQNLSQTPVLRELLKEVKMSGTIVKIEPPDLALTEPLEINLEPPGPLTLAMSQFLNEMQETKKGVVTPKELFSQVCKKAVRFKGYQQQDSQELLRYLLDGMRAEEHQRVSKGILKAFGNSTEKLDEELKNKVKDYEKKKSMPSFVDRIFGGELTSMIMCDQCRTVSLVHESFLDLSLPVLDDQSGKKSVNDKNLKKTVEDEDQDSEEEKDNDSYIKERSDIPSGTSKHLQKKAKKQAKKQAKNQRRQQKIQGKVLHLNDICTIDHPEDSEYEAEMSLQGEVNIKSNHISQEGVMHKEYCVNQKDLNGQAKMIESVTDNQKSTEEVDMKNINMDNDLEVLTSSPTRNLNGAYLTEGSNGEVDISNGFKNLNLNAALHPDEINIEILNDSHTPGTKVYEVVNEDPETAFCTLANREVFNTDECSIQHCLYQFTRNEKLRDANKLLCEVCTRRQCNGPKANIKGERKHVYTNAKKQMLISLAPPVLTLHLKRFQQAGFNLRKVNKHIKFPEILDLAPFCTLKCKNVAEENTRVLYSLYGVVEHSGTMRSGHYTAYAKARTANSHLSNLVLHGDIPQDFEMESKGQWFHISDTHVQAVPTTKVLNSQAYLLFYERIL", "in_short": "as §1"}},
  "note": "A number with no mark means an inactive call.",
  "data": [
    {"smiles": "CCc1c[nH]c(CNC(=O)CCl)n1.Cl", "values": [
      {"measurement": "log2 ratio of Biotin-Ahx-Ub-VS probe labelling", "setting": "OTUD6B", "result": -0.246},
      {"measurement": "log2 ratio of Biotin-Ahx-Ub-VS probe labelling", "setting": "OTUD7B", "result": -0.369},
      {"measurement": "log2 ratio of Biotin-Ahx-Ub-VS probe labelling", "setting": "PRPF8", "result": 0.073},
      {"measurement": "log2 ratio of Biotin-Ahx-Ub-VS probe labelling", "setting": "PSMD7", "result": -0.469},
      {"measurement": "log2 ratio of Biotin-Ahx-Ub-VS probe labelling", "setting": "UCHL1", "result": "-1.33 (active)"},
      {"measurement": "log2 ratio of Biotin-Ahx-Ub-VS probe labelling", "setting": "UCHL3", "result": 0.0893},
      {"measurement": "log2 ratio of Biotin-Ahx-Ub-VS probe labelling", "setting": "UCHL5", "result": -0.335},
      {"measurement": "log2 ratio of Biotin-Ahx-Ub-VS probe labelling", "setting": "USP10", "result": -0.218},
      {"measurement": "log2 ratio of Biotin-Ahx-Ub-VS probe labelling", "setting": "USP15", "result": -0.538},
      {"measurement": "log2 ratio of Biotin-Ahx-Ub-VS probe labelling", "setting": "USP16", "result": -0.0099}
    ]}
  ]
}
